These results are taken from PubChem BioAssay (Tox21).

Each structure is given as a SMILES string. “And” between values parts separate entries of the source, which are not always exact repeats. Identical values can stand only once. Results filed as inconclusive are left out. A structure can be active in one record and inactive in another. The source made the active and inactive calls. Unless noted, calls follow the shape of the dose curve; as a rule, active = well fitted curve in the direction sought with a large enough effect in the repeat runs; inconclusive = weak or mixed curves; inactive = no such curve, though single readings can be large; an effect the other way counts as inactive or inconclusive.

Experiment [1] can be described thus: qHTS assay to identify small molecule antagonists of the thyroid receptor (TR) signaling pathway - cell viability counter screen (AID 743064). Also: nearly all actives have a fitted effect of over 50% in size. Also: potency is read from the fitted curve at half-maximal effect. Put shortly: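 GH3.TRE-Luc cells, 4 h pre-plating; cpd + T3 1 nM final; 37 °C 23.5 h; CellTiter-Fluor 30 min; fluorescence read.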
(qHTS replaces the single test concentration by a dilution series.)

Experiment [2] in a line: qHTS assay to identify small molecule antagonists of the thyroid receptor (TR) signaling pathway (AID 743065). Also: nearly all actives have a fitted effect of over 55% in size. Also: potency is read from the fitted curve at half-maximal effect. Put shortly:
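Antagonism measured as loss of luciferase signal in GH3 cells stably carrying a TRE-luciferase reporter, co-treated with compound and T3 (1 nM final) for 23.5 h at 37 C. Viability was read in the same well by CellTiter-Fluor.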

The test system of experiment [3] is thyroid hormone receptor (rat, GH3 cells). Description: qHTS assay to identify small molecule agonists of the thyroid receptor (TR) signaling pathway (AID 743066; calls by dose curve).
The target of experiment [4] is Estrogen receptor (Homo sapiens) (UniProt P03372). Description: qHTS assay to identify small molecule antagonists of the estrogen receptor alpha (ER-alpha) signaling pathway (AID 743069; active = well fitted curve in the direction sought with a large enough effect in the signal ratio in the repeat runs, not every such curve was filed as active; the % refers to the signal ratio). Put shortly:
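Antagonist mode: compounds in DMSO were co-added with 17beta-estradiol to ER-alpha-bla HEK293 cells (2% charcoal-stripped serum) and left 18 h at 37C. Reporter inhibition was measured as FRET fluorescence after 2 h LiveBLAzer substrate at room temperature.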

The nature of experiment [5]: qHTS assay to identify small molecule antagonists of the estrogen receptor alpha (ER-alpha) signaling pathway - cell viability counter screen (AID 743074; calls by dose curve;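 also: HEK293 cells carrying ER-alpha-UAS-bla reporter stimulated with 17beta-estradiol; nearly all actives have a fitted effect of over 45% in size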).
Experiment [6] deals with Estrogen receptor (Homo sapiens) (UniProt P03372). Description: qHTS assay to identify small molecule agonists of the estrogen receptor alpha (ER-alpha) signaling pathway (AID 743075; calls by dose curve;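 also: HEK293 GripTite cells with ER-alpha and UAS-driven beta-lactamase reporter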; also: potency is read from the fitted curve at half-maximal effect).
For experiment [7] the target is unchanged. In words: qHTS assay to identify small molecule agonists of the estrogen receptor alpha (ER-alpha) signaling pathway using the BG1 cell line (AID 743079). Also: nearly all actives have a fitted effect of over 20% in size. The settings on record: BG1Luc4E2 cells, ERE-luciferase agonist, 22 h.
Experiment [8] can be described thus: qHTS assay to identify small molecule antagonists of the estrogen receptor alpha (ER-alpha) signaling pathway using the BG1 cell line (AID 743080; calls by dose curve;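 also: BG1 cells stimulated with 17beta-estradiol alongside compound; nearly all actives have a fitted effect of over 25% in size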; also: potency is read from the fitted curve at half-maximal effect). A digest of the protocol:
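BG1Luc4E2, endogenous ER-alpha, 4xERE-luc; 5 d charcoal-stripped FBS, phenol red free; 24 h plating; cpd + 17beta-estradiol 21.5 h, 37 C/5% CO2; CellTiter-Fluor viability 30 min, then ONE-Glo luciferase 30 min RT.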

Experiment [9] is described as follows: qHTS assay to identify small molecule antagonists of the estrogen receptor alpha (ER-alpha) signaling pathway using the BG1 cell line - cell viability counter screen (AID 743081).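 Also: compound given together with 17beta-estradiol as the ER stimulus; nearly all actives have a fitted effect of over 45% in size.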
In experiment [10] the target is Aromatase (Homo sapiens) (UniProt P11511). In words: qHTS assay to identify aromatase inhibitors (AID 743083). Also: nearly all actives have a fitted effect of over 55% in size. Also: potency is read from the fitted curve at half-maximal effect.
% is scaled to controls: 0 for no effect and ±100 for the full control effect.

Sequence of Aromatase (Homo sapiens) (P11511 whole entry, looked up): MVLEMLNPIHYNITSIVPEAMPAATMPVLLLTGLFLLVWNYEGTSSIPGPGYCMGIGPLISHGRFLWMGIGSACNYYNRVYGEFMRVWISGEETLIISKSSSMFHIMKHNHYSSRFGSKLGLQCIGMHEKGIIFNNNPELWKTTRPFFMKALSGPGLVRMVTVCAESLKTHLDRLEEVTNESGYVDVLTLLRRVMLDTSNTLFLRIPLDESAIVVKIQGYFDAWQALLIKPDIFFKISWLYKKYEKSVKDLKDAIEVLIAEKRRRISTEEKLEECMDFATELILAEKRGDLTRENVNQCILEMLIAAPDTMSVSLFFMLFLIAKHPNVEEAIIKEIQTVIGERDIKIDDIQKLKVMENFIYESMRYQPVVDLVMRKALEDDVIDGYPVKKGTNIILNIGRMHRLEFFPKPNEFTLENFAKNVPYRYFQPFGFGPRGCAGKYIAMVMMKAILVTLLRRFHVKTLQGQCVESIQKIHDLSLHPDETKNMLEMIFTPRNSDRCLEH
Sequence of Estrogen receptor (Homo sapiens) (P03372 whole entry, looked up): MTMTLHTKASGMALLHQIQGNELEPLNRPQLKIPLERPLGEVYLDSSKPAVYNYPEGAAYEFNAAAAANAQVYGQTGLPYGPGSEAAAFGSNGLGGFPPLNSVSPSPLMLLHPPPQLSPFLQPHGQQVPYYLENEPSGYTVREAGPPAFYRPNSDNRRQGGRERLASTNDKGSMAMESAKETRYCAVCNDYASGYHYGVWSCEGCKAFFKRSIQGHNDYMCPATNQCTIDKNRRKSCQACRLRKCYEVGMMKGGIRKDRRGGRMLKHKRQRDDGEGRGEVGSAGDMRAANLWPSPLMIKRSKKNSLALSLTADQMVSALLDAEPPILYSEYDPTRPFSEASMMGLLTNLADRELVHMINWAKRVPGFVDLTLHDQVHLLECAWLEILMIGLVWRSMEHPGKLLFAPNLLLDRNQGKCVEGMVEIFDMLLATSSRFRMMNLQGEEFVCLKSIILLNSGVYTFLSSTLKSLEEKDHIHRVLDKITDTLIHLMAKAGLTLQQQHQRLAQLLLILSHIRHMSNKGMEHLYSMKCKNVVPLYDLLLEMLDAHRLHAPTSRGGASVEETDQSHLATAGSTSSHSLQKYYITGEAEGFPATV

Consider `CCOP(=O)(CN(CCO)CCO)OCC`, for which the Potency entry in experiment [1], in experiment [2], in experiment [3], in experiment [4], in [5] and in experiment [6] was “inactive” each time. Besides, the Potency result in experiment [8], in [9] and in experiment [10] was “inactive” throughout. In addition, in [7] (at 70.3 µM (top of the series)), the activation was -2.5% (inactive).

In the case of `COc1cccc([C@@]2(O)CCCC[C@@H]2CN(C)C)c1`, the Potency entry in experiment [1], in experiment [2], in experiment [3], in experiment [4], in experiment [5] and in experiment [6] was “inactive” in each case. Also, the Potency entry in experiment [8], in [9] and in experiment [10] was “inactive” each time. Also, the activation in [7] (at 70.3 µM (top of the series)) was 7.73% (inactive).

As to `S=C=S`, the Potency entry in [1], in experiment [2], in experiment [3], in [4], in experiment [5] and in [6] was “inactive” in each case. Besides, the Potency entry in experiment [8], in [9] and in experiment [10] was “inactive” each time. Also, the activation in experiment [7] (at 70.3 µM (top of the series)) was -5.81% (inactive) and -2.85% (inactive).

`CC1NCCOC1c1ccccc1` (stereo unspecified): the Potency entry in experiment [1], in experiment [2], in experiment [3], in experiment [4], in experiment [5] and in [6] was “inactive” each time. The Potency entry in [8], in [9] and in experiment [10] was “inactive” in each case. The activation in experiment [7] (at 70.3 µM (top of the series)) is 12.2% (inactive).

Turning to `C/C(=N\NC(=O)Nc1cc(F)cc(F)c1)c1ncccc1C(=O)O`, the Potency entry in experiment [1], in [2], in [3], in [4], in experiment [5] and in [6] was “inactive” each time. The Potency entry in [8], in [9] and in [10] was “inactive” in each case. The activation in experiment [7] (at 70.3 µM (top of the series)) is -0.0536% (inactive).

Consider `CCC1(CC)C(=O)C=CNC1=O`, for which the Potency entry in [1], in experiment [2], in experiment [3], in experiment [4], in experiment [5] and in [6] was “inactive” throughout. Besides, the Potency result in experiment [8], in [9] and in [10] was “inactive” in each case. In addition, the activation in experiment [7] (at 70.3 µM (top of the series)) was 10.4% (inactive).

`ClCC1CO1` (stereo unspecified): the Potency result in experiment [1], in experiment [2], in experiment [3], in [4], in [5] and in experiment [6] was “inactive” throughout. Also, the Potency result in [8], in experiment [9] and in [10] was “inactive” throughout. The activation in [7] (at 70.3 µM (top of the series)) is -1.3% (inactive) and 13.9% (inactive).

For `ClC(Cl)(Cl)Cl`, the Potency result in [1], in experiment [2], in [3], in [4], in experiment [5] and in experiment [6] was “inactive” each time. Also, the Potency entry in experiment [8], in experiment [9] and in experiment [10] was “inactive” throughout. Besides, the activation in experiment [7] (at 70.3 µM (top of the series)) was 2.38% (inactive) and 2.1% (inactive).

With `CN(C)C(=O)Oc1cc(OC(=O)N(C)C)cc(C(O)CNC(C)(C)C)c1` (stereo unspecified), the Potency result in experiment [1], in experiment [2], in [3], in experiment [4], in experiment [5] and in experiment [6] was “inactive” each time. The Potency entry in experiment [8], in experiment [9] and in experiment [10] was “inactive” in each case. Besides, the activation in experiment [7] (at 32.5 µM (top of the series)) was -8.21% (inactive).

As for `O=C(Cl)CCl`, the Potency result in experiment [1], in experiment [2], in experiment [3], in experiment [4], in experiment [5] and in [6] was “inactive” throughout. The Potency result in experiment [8], in [9] and in experiment [10] was “inactive” in each case. Further, in [7] (at 95 µM (top of the series)), the activation is 0.754% (inactive).

On to `CS(=O)(=O)Cl`, for which the Potency entry in [1], in experiment [2], in experiment [3], in experiment [4], in experiment [5] and in experiment [6] was “inactive” throughout. In addition, the Potency result in [8], in experiment [9] and in experiment [10] was “inactive” in each case. The activation in experiment [7] (at 95 µM (top of the series)) is 7.45% (inactive).

On to `CCOC(=O)C(Cl)Cc1cc(-n2nc(C)n(C(F)F)c2=O)c(F)cc1Cl` (stereo unspecified), for which the Potency result in [1], in experiment [2], in [3], in experiment [4], in experiment [5] and in experiment [6] was “inactive” throughout. In addition, the Potency result in [8] and in experiment [9] was “inactive” each time. Besides, the Potency in [10] was 54.5 µM (active).

`Cc1ccc(-c2nc3ccc(C)cn3c2CC(=O)N(C)C)cc1`: the Potency entry in experiment [1], in experiment [2], in experiment [3], in experiment [5], in [6] and in experiment [8] was “inactive” each time. Besides, the Potency entry in experiment [9] and in [10] was “inactive” throughout. The activation in experiment [7] (at 70.3 µM (top of the series)) was 15.6% (inactive).

For the molecule `CCOC1Oc2ccc(OS(C)(=O)=O)cc2C1(C)C` (stereo unspecified), the Potency entry in experiment [1], in [2], in experiment [3], in [4] and in experiment [10] was “inactive” each time.

Turning to `Clc1nc(Cl)nc(Nc2ccccc2Cl)n1`, the Potency entry in experiment [1], in experiment [2], in experiment [3], in experiment [4], in [6] and in experiment [8] was “inactive” each time. The Potency result in experiment [9] and in experiment [10] was “inactive” each time. Besides, the activation in experiment [7] (at 70.3 µM (top of the series)) was 9.21% (inactive).

On to `N=C(N)[Se]`, for which the Potency result in [1], in [2], in experiment [3], in experiment [4], in experiment [5] and in experiment [6] was “inactive” throughout. The Potency entry in [8] and in experiment [10] was “inactive” in each case. The activation in experiment [7] (at 95 µM (top of the series)) was -2.62% (inactive).

As to `CCCCCCC1CCOC1=O` (stereo unspecified), the Potency entry in [1], in experiment [2], in experiment [3], in experiment [5], in experiment [9] and in [10] was “inactive” in each case.

On to `CCC1(c2ccccc2)CCC(=O)NC1=O` (stereo unspecified), for which the Potency result in experiment [1], in experiment [2], in experiment [3], in experiment [4], in experiment [5] and in [6] was “inactive” each time. Besides, the Potency result in experiment [8] and in [10] was “inactive” each time. Moreover, in [7] (at 70.3 µM (top of the series)), the activation is 2.78% (inactive).

Take `CC[C@H](N)c1ccccc1`: the Potency entry in experiment [1], in experiment [2], in experiment [3], in experiment [4], in [6] and in experiment [8] was “inactive” throughout. Besides, the Potency result in experiment [9] and in experiment [10] was “inactive” throughout. Besides, the activation in [7] (at 70.3 µM (top of the series)) was 0.171% (inactive).

With `O=C1C2CC=CCC2C(=O)N1SC(Cl)(Cl)Cl` (stereo unspecified), the Potency was 6.68 µM (active) and 2.39 µM (active) in experiment [1]; 2.98 µM (active) and 68.3 µM (active) and 1.69 µM (active) in experiment [2]; “inactive and 48.2 µM [activator] (active)” in experiment [6]; 26.6 µM (active) in experiment [8]; 13.3 µM (active) and inactive and 3.01 µM (active) in experiment [10]. Also, the Potency result in experiment [3], in [4] and in [9] was “inactive” in each case.

Consider `CC(C)NCC(O)c1ccc([N+](=O)[O-])cc1` (stereo unspecified), for which the Potency entry in experiment [1], in experiment [2], in experiment [3], in experiment [5], in experiment [9] and in experiment [10] was “inactive” each time.

Turning to `COc1ccccc1OC`, the Potency result in experiment [1], in experiment [2], in experiment [3], in experiment [4], in experiment [6] and in experiment [8] was “inactive” in each case. Further, the Potency entry in experiment [9] and in experiment [10] was “inactive” in each case. In addition, in experiment [7] (at 70.3 µM (top of the series)), the activation was 21.9% (inactive).

As for `O=P(O)(O)CN(CP(=O)(O)O)CP(=O)(O)O`, the Potency result in [1], in experiment [2], in experiment [3], in experiment [4], in [5] and in [6] was “inactive” in each case. Besides, the Potency result in [8], in experiment [9] and in [10] was “inactive” in each case. In addition, in experiment [7] (at 32.5 µM (top of the series)), the activation is 11.2% (inactive).

`CC[C@@H](CO)NC(=O)[C@@H]1C=C2c3cccc4[nH]cc(c34)C[C@H]2N(C)C1`: the Potency result in [1], in experiment [2], in [3], in [5], in experiment [6] and in experiment [8] was “inactive” each time. Also, the Potency result in experiment [9] and in experiment [10] was “inactive” each time. For the same molecule, in experiment [7] (at 70.3 µM (top of the series)), the activation is 2.56% (inactive).

Take `Cc1cc(OC(=O)N(C)C)nn1C(=O)N(C)C`: the Potency result in [1], in experiment [2], in experiment [3], in [4], in experiment [6] and in [8] was “inactive” throughout. The Potency entry in experiment [9] and in experiment [10] was “inactive” each time. In experiment [7] (at 70.3 µM (top of the series)), the activation is -8.77% (inactive).
